Potency and FP activity change, negative = inhibition data for 50 compounds are collected here from PubChem BioAssay AID1768 (National Center for Advancing Translational Sciences (NCATS), 2009).

The structures appear in SMILES notation. The whole screen tested about 270,000 compounds, of which about 620 (0.23%) were called active. Another 12% or so got no clear call; they are omitted. Calls come from the whole dose curve; as a rule, active = well fitted inhibition curve with a large enough effect in the polarisation, with a control signal flat (not every such curve was filed as active); inconclusive = small, poorly fitted or top-dose-only effect, or effect the other way, or a change in a side signal; inactive = no such curve, though single readings can be large or run the other way; the % refers to the polarisation. The list comes from a sample in which actives are over-represented; it also holds similar structures and randomly drawn compounds. Where a call stands in place of a potency, no number is given.
Potency is the fitted concentration of half-maximal effect.

In the assay the target is Menin (Homo sapiens) (UniProt O00255). Put plainly: qHTS Assay for Inhibitors Targeting the Menin-MLL Interaction in MLL Related Leukemias: Competition With Texas Red Labeled MLL-derived Mutant Peptide. The note with it: fluorescence polarization; series mostly up to 61.6 µM.
Menin (Homo sapiens), sequence (O00255 whole entry, looked up): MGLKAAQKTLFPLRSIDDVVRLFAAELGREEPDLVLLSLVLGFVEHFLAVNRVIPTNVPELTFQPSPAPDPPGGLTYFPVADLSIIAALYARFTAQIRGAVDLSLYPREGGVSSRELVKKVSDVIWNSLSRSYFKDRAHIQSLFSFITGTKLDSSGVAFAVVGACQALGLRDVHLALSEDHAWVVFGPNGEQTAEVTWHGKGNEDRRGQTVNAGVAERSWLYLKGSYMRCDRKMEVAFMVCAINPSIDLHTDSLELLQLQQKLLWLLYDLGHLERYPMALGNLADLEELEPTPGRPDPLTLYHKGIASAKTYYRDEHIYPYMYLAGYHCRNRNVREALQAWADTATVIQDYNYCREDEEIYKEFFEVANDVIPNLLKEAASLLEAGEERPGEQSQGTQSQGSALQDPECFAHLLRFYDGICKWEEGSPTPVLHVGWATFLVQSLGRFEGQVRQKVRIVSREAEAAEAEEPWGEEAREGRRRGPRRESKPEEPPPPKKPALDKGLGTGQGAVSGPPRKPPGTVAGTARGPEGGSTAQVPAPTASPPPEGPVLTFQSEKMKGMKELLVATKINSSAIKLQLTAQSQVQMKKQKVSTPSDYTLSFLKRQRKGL
As for `CCOC(=O)c1ccccc1NS(=O)(=O)c1c(C)nc2sccn2c1=O`, the Potency result is “inactive”.
In the case of `COc1cccc(OCC(O)CNC(=O)c2oc3c(C)c(C)ccc3c2C)c1` (stereo not given), the Potency result was “inactive”.
In the case of `COc1cc(C(=O)NCc2cc3cc(Cl)ccc3n2C)cc(OC)c1OC`, the Potency result is “inactive”.
With `COc1ccc(CN2CCCC(N3CCc4ccccc4C3)C2)c(O)c1` (stereo not given), the Potency entry is “inactive”.
As for `COc1ccc(OC)c(CNC(=O)Cn2nc(C)c3c(C)n(-c4ccc(C)cc4)nc3c2=O)c1`, the Potency result is “inactive”.
With `CCN(CC)c1ccc(C(=O)Nn2c(C)nc3ccccc3c2=O)cc1`, the Potency entry is “inactive”.
On the same count and under the same terms, for `Cc1ccc(C)c(N2CCN(C(=O)CCCn3c(=O)c4cccn4c4cccnc43)CC2)c1` the value was “inactive”.
With `Cc1cc2c(c(=O)n1Cc1ccccc1)C1O[C@](CCCCN3C(=O)c4ccccc4C3=O)(Cc3ccccc31)O2`, the FP activity change, negative = inhibition was 12.4% [at 11.7 µM] (inactive).
Regarding `COCCN1C(=O)C(=O)/C(=C(/O)c2ccc(S(=O)(=O)N3CCCCC3)cc2)C1c1ccc(OC)c(OC)c1` (stereo not given), the Potency entry was “inactive”.
With `C=CCn1c(SCC(=O)NC)nnc1C12CC3CC(CC(C3)C1)C2`, the Potency result is “inactive”.
`CCCN1CCC(=O)N(C(CSc2ccc(C)cc2)Cc2ccccc2)CC1` (stereo not given): the Potency entry was “inactive”.
As for `Cc1ccc(CNC(=O)C2(C(F)(F)F)C/C(=C\CCO)CCCO2)o1` (stereo not given), the Potency entry was “inactive”.
In the case of `CC(C)(COC(=O)Nc1ccccc1)COC(=O)Nc1ccccc1`, the Potency entry is “inactive”.
For the compound `O=C(c1ccccc1)N1CCC(CC2CC(c3ccc(Cl)cc3)=NO2)(C(=O)NCC2CCCCC2)CC1` (stereo not given), the Potency result is “inactive”.
Turning to `COc1cc(OC)c2c(c1C(CCN1CCCCC1)c1ccc(N(C)C)cc1)OC(=O)CC2c1ccc(N(C)C)cc1` (stereo not given), the Potency entry was “inactive”.
Still for that read-out and setting: for `COC(=O)c1sc(=S)n(-c2ccccc2)c1N` the value was “inactive”.
Consider `CCC(CC)COC(=O)C1=C(C)NC(=O)NC1c1ccc([N+](=O)[O-])cc1` (stereo not given), for which the Potency result is “inactive”.
Consider `CCN(CC)S(=O)(=O)c1ccc(N2CCOCC2)c(NC(=O)C2CSC3(C)CCC(=O)N23)c1` (stereo not given), for which the Potency entry is “inactive”.
Regarding `COC(=O)c1ccc2c(=O)n(CCN3CCOCC3)c(SCC(=O)Nc3cccc(OC)c3)nc2c1`, the Potency entry was “inactive”.
The same measure, in the same setting: for `CC1Sc2ccc(S(=O)(=O)CCC(=O)NCc3ccccc3Cl)cc2NC1=O` (stereo not given) the value was “inactive”; for `O=C(O)Cc1ccc(NC(=O)c2cccs2)cc1`, “inactive”.
Turning to `CCCCNC(=O)c1cn(CC)c2cc(N3CCN(C(=O)c4ccco4)CC3)c(F)cc2c1=O`, the Potency entry is “inactive”.
As for `Cc1c(C(=O)NCC(c2ccco2)N2CCCC2)oc2ccc(Cl)cc12` (stereo not given), the Potency entry is “inactive”.
As for `O=S(=O)(NC1CCCCC1N1CCN(c2ccccc2F)CC1)c1ccccc1` (stereo not given), the Potency result is “inactive”.
In the case of `Cc1ccc(-n2ncc(C(=O)NC3CC3)c2C2CCN(C(=O)OC(C)(C)C)CC2)c(C)c1`, the Potency entry is “inactive”.
`COc1ccc(C)cc1Nc1n[n+](-c2ccccc2)c(-c2cccc(Cl)c2Cl)s1`: the Potency entry was “inactive”.
For `Cc1ccc2nc(-c3ccncc3)cc(C(=O)Nc3ccncc3)c2c1`, the Potency entry was “inactive”.
Take `CCOc1ccc(NC(=O)C2CCN(C(=O)N3CCOc4ccccc43)CC2)cc1`: the Potency entry was “inactive”.
On to `Cc1ccc(C(=O)NNC(=O)c2cccs2)cc1`, for which the Potency entry is “inactive”.
As to `O=C1OC2(CCCCC2)CC2=C1C1O[C@](c3ccsc3)(Cc3ccccc31)O2`, the FP activity change, negative = inhibition was -0.298% [at 11.7 µM] (inactive).
As to `CCN1C(=S)N[C@@H](c2cccc(C(F)(F)F)c2)C(C(=O)OC)=C1C`, the Potency entry was “inactive”.
On to `CCCCc1cc(=O)oc2c(C)c(OCC(=O)N3CCC(C(N)=O)CC3)ccc12`, for which the Potency entry is “inactive”.
For `CCc1ccc(NC(=O)C(=O)NNC(=O)c2cccs2)cc1`, the Potency result is “inactive”.
The same measure, in the same setting: for `O=C(NNC(=O)c1cc2c(s1)CCCC2)c1ccccc1` the value was “inactive”; for `COc1cc(C(=O)NCc2ccncc2)cc(Br)c1OCc1ccccc1`, “inactive”; for `CC1CC(C)CN(CCCNC(=O)c2csc3c2CCCCC3)C1` (stereo not given), “inactive”.
As to `Cc1ccc(N(Cc2cc(=O)[nH]c3ccccc23)C(=O)CCl)cc1`, the Potency was 10 µM (active).
In the case of `COc1ccc(C2CC(O)(c3ccccc3)Oc3cc(C)cc(C)c32)cc1` (stereo not given), the Potency entry was “inactive”.
For `CC(C)C[C@H]1CN=C(Nc2ccccc2)N1CC1CCCCC1`, the Potency result is “inactive”.
Same read-out and setting: for `FC(F)(F)c1nnc2c3ccccc3c(Cl)nn12` the value was “inactive”; for `Cc1ccc(O)c(CNc2nc3ccccc3[nH]2)c1`, “inactive”; for `CCOC(=O)c1c(N)sc(C(C)=O)c1C`, “inactive”.
For `Cc1ccc(N(Cc2ccccc2O)C(=O)c2ccccc2F)cc1`, the Potency entry was “inactive”.
Consider `N#Cc1ccc(-c2ccc(Cl)cc2)nc1Oc1ccc(F)cc1`, for which the Potency is 20 µM (active).
Take `COc1ccc(-c2nc3c(s2)CCc2onc(-c4ccc(OC)cc4)c2-3)cc1`: the Potency result was “inactive”.
As to `COc1ccc(-n2nc(C(=O)NCC(=O)N3CCN(c4ccccc4OC)CC3)c3ccccc3c2=O)c(OC)c1`, the Potency result is “inactive”.
Regarding `COc1cc(C(=O)NC2CCN(Cc3ccccc3)CC2)cc(Cl)c1OC(C)C`, the Potency result is “inactive”.
On the same count and under the same terms, for `COCCNc1ncnc2ccc(-c3cccnc3)cc12` the value was 31.6 µM (active); for `CC(C)CNS(=O)(=O)c1ccc(CCC(=O)NCc2ccc(Cl)cc2)cc1`, “inactive”.
For the compound `O=C(N/C(=C/c1ccc(Cl)cc1)C(=O)N1CCCCC1)c1ccco1`, the Potency entry was “inactive”.
